Sampled rows, rich in hits. Any-hit rate of the full collection: about 3.8%.
B2AR ag: beta2AR agonists driving receptor internalization, primary screen, cell-based, FAP fluorogen, flow cytometry. Beta-2 adrenergic receptor (Homo sapiens), P07550. Am2.2-beta2AR cells. response, % (test concentration not listed). 340,000 compounds, 0.43% hits;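 active = response above a set limit, near 3 SD of response in nonfluorescent compounds, cut at about 42% in these data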
Target sequence (P07550 whole entry, looked up): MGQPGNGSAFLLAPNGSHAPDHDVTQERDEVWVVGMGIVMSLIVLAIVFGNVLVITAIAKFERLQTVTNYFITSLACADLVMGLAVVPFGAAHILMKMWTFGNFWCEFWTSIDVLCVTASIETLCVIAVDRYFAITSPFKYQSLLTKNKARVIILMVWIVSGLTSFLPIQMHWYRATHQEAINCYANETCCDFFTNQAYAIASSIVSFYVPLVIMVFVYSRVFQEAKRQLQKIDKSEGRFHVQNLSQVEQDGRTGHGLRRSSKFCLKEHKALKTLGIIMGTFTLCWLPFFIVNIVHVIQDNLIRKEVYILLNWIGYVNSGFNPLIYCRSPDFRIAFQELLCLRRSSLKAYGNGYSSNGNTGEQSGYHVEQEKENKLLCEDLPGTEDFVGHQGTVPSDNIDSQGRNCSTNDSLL
tim23-1 inh: growth inhibitors of tim23-1 mutant yeast, primary screen, luminescence, uHTS; S. cerevisiae tim23-1 growth, BacTiter-Glo luminescence, 24 h; inhibition, % at 20 µM; 330,000 compounds, 1.3% hits;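 active = growth inhibition of the mutant yeast at or above 50%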;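 note: temperature-sensitive mutant grown at 25 °C; plate controls were DMSO-treated mutant yeast for no effect and medium wells lacking yeast for full effect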
tim10-1 inh: growth inhibitors of tim10-1 mutant yeast, primary screen, luminescence, uHTS. S. cerevisiae tim10-1 ts strain growth, BacTiter-Glo, 24 h. inhibition, % at 20 µM. 330,000 compounds, 2.2% hits. AID 463190, 2010;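 active = inhibition of at least 40%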;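 note: mutant grown at 25 °C; 0% = DMSO wells with yeast and 100% = wells holding no yeast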
PfHsp90 set2: growth inhibition of PfHsp90-expressing yeast, primary screen, antimalarial PfHsp90 inhibitor project, S. cerevisiae, BacTiter-Glo luminescence, single point, set 2; BacTiter-Glo ATP, 48 h; yeast lacking PDR1 and PDR3 efflux regulators; inhibition, % at 9.4 µM; 310,000 compounds, 0.32% hits;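 active = every replicate shows inhibition above about 80%, whatever the replicate mean, limit read from the data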;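 note: 0% = DMSO neutral controls and 100% = 20 µM radicicol positive controls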
TIM10 inh: growth inhibitors of isogenic TIM10 control yeast, primary screen, counter-screen for tim10-1 yeast inhibitor project, luminescence, uHTS. inhibition, % at 10 µM. S. cerevisiae TIM10 strain growth, BacTiter-Glo luminescence, 24 h. 330,000 compounds, 1.4% hits. AID 463195, 2010;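 active = inhibition of 40% or more at the single tested concentration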;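 note: wild-type TIM10 isogenic control strain grown at permissive 25 °C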
TIM10 conf: growth inhibitors of wild-type TIM10 yeast, confirmation, counter-screen for tim10-1 synthetic lethality project, single concentration, luminescence, S. cerevisiae. shares compounds with TIM10 inh. S. cerevisiae tim10 strain growth, BacTiter-Glo luminescence, 24 h. inhibition, % at 10 µM. 4,600 compounds, 63% hits;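 active = inhibition of yeast growth at or above a set limit in either of two replicates at 10 µM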;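 note: this counterscreen used the strain with wild-type TIM10; 0% = yeast with DMSO and 100% = medium wells lacking yeast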
* hit, by the source's call; / = no result given.

SMILES	B2AR ag	tim23-1 inh	tim10-1 inh	PfHsp90 set2	TIM10 inh	TIM10 conf
O=C(Nc1ccc(NC(=O)c2ccco2)cc1)c1ccco1	4.2	45.7	-22.2	3.1	19.1	/
CN(c1ccccc1)C(c1ccc(F)cc1)c1nnnn1C1CCCC1 (centres undefined)	-6.7	37.2	31.8	/	45.4*	31.4*
CCCCn1c(N)c(N(CCOC)C(=O)CC(NC(=O)c2ccccc2Cl)c2ccccc2)c(=O)[nH]c1=O (centres undefined)	-5.8	/	/	/	/	/
O=C1c2ccccc2C(O)(c2ccccc2)N1c1ccc([N+](=O)[O-])cc1Cl (centres undefined)	4.4	/	/	/	/	/
COc1ccc(OC)c(-c2[nH]nc3c2C(c2ccco2)C(C#N)=C(N)O3)c1 (centres undefined)	6.5	29.4	24.1	-6.8	16.0	/
Cc1cc(C)c(C)c(C(=O)C(=O)c2ccccc2)c1	-6.4	/	/	18.1	/	/
O=C(CCN1Cc2ccccc2C1)c1ccc2c(c1)OCCO2	-1.8	28.6	31.6	-1.2	-4.0	/
COc1ccc(CNC(=S)NC(C)CCc2ccccc2)cc1 (centres undefined)	-8.4	9.6	32.0	-0.1	52.7*	21.0
Clc1ccc2[nH]cc(-c3nnnn3-c3ccccc3)c2c1	-6.8	21.3	28.6	/	41.7*	28.9
Cc1cc(Oc2cccc3c2S(=O)(=O)N(C2CCCC2)CC(COCc2ccccc2)O3)cc(C)c1C (centres undefined)	8.5	/	/	6.6	/	/
C=CCn1c(SCCN)nnc1-c1cccc(S(=O)(=O)N2CCOCC2)c1	-0.4	/	/	/	/	/
Oc1ccccc1Cn1c(-c2ccccc2O)nc2ccccc21	0.3	3.4	34.8	-11.3	52.4*	21.8
O=C1CSC(c2ccccc2Br)N1c1ccc(Cl)cn1 (centres undefined)	4.7	48.6	26.6	/	40.5*	28.6
Cc1cc(/C=C2\SC(=S)N(C)C2=O)c(C)n1-c1ccc(O)cc1	-536.7	28.3	33.6	96.0*	74.2*	91.1*
Cc1cc2n(n1)SC(Nc1cccc3ccccc13)N2 (centres undefined)	2.0	22.8	38.2	3.5	41.8*	23.4
O=C(CSc1nnc(-c2ccccc2)n1C1CCCCC1)Nc1ccc(S(=O)(=O)Nc2ccccn2)cc1	2.8	10.5	17.2	-0.7	11.0	/
O=[N+]([O-])c1ccc(N/N=C\c2cccn2-c2ccccc2)nc1	-14.7	33.9	30.2	-11.6	43.3*	15.0
O=C(CSc1ncn(-c2ccccc2)n1)c1cccs1	-6.5	15.8	27.9	-30.7	48.1*	-7.1
CC(C)(C)S(=O)(=O)N1C[C@@H]2C(=CC[C@H]3C(=O)N(c4ccccc4)C(=O)[C@@H]23)[C@@H]1CCO	1.3	/	/	13.3	/	/
COc1ccc(-c2[nH]ncc2Oc2ccccc2OC)c(O)c1	6.0	45.5	31.4	/	52.3*	29.4
COc1cccc(/C=N/NC(=O)c2cnccn2)c1O	1.4	33.9	-0.4	-19.5	95.2*	11.9
O=C(/C=C/c1ccccc1)Nc1ccc(S(=O)(=O)N2CCOCC2)cc1	16.4	32.9	39.7	3.9	46.0*	44.3*
CCN(C(=O)COC(=O)CCCOc1ccc(Cl)cc1C)c1c(N)n(Cc2ccccc2)c(=O)[nH]c1=O	23.9	/	/	-10.8	/	/
Cc1ccc(-c2[nH]nc3c2C(c2ccoc2)C(C#N)=C(N)O3)cc1C (centres undefined)	12.7	42.4	38.7	26.1	41.1*	29.9
Cc1ccc2oc(=O)c3cc(C(=O)NCCCN4CCc5ccccc5C4)sc3c2c1	-22.6	38.6	33.3	5.1	55.0*	28.0
C/C(CCC(C)C)=N\Nc1ccc(S(N)(=O)=O)cc1[N+](=O)[O-]	-4.5	33.9	15.0	18.4	74.7*	25.6
CN(C)c1ccc(C(=O)OCC#CCSc2nnc(-c3cccc4ccccc34)o2)cc1	1.8	31.7	19.4	-2.1	3.7	/
COc1cc(OC)c(N2CC(C(=O)Nc3cccc(C(=O)NC4CC4)c3)CC2=O)cc1Cl (centres undefined)	1.7	-3.8	-1.2	-7.3	82.1*	-3.6
CC(=O)Oc1ccc(/C=N/NC(=S)Nc2ccccc2)cc1	3.0	48.3	21.8	-13.0	40.9*	25.8

Assay outcomes as filed in PubChem.
